Test results taken from PubChem BioAssay (Tox21).
Results filed as inconclusive are left out. Calls of active or inactive are those of the source. The call rests on the fitted dose curve.

Assay: qHTS assay to identify small molecule agonists of the endoplasmic reticulum stress response signaling pathway - cell viability counter screen (AID 1159517); further: nearly all actives have a fitted effect of over 50% in size
Details: ESRE-bla HeLa viability, CellTiter-Glo luminescence, 5 h; series mostly up to 61 µM; activity change, negative = cytotoxicity: at the top concentration
Excerpt: U.S. Tox21 Program National Center for Advancing Translational Sciences [NCATS] NIH Chemical Genomics Center [NCGC] U.S. Environmental Protection Agency [EPA] National Institutes of Environmental Health Sciences [NIEHS] National Toxicology Program [NTP] U.S. Food and Drug Administration [FDA] Tox21 Assay Overview: Endoplasmic Reticulum (ER) plays an important role in cellular signaling, protein folding/maturation, stress response, lipid biosynthesis, calcium storage and release etc. Under stress conditions, proteins in ER misfold or unfold, and leading to the expression of ER stress responsive genes. ER stress has been associated with a variety of pathophysiological conditions such as cancer, inflammation, neurodegenerative diseases, diabetes, ischemic heart disease etc. To identify the compounds that induce ER stress response, an ER stress reporter cell line, CellSensor ESRE-bla HeLa (Life Technologies, Carlsbad, CA) containing a beta-lactamase reporter gene under control of the Endoplasmic reticulum Stress Response Element (ESRE) was used to screen Tox21 10K compound library. The cytotoxicity of the Tox21 compound library against the ESRE-bla HeLa cell line was tested in parallel by measuring cell viability using the CellTiter-Glo assay in the same wells.
Tox21 Assay Protocol Summary: ESRE-bla HeLa cells were dispensed at 1,500 cells/6 uL of assay medium per well into black wall/clear-bottom 1536-well plates using a Multidrop Combi (ThermoFisher Scientific, Waltham, MA) dispenser. After the assay plates were incubated at 37 C and 5% CO2 for an overnight, 23 nL of compounds dissolved in DMSO, positive controls or DMSO only was transferred to the assay plate by a Pintool station (Kalypsys, San Diego, CA). The assay plates were incubated at 37 C and 5% CO2 for 5 hr. One uL of LiveBLAzer B/G FRET substrate (Life Technologies) was added using a FRD (Flying Reagent Dispenser, Aurora Discovery, San Diego, CA) and the plates were incubated at room temperature for 2 hr. Fluorescence intensity (405 nm excitation, 460 nm and 530 nm emissions) was measured using an Envision plate reader (PerkinElmer, Shelton, CT). For cytotoxicity, 4 ul/well of CellTiter-Glo reagent was added into the assay plates using an FRD. After 30 min incubation at room temperature, the luminescence intensity was measured using a ViewLux plate reader (PerkinElmer).
On the % scale 0 is the no-effect control and ±100 the full control effect.

| Structure (SMILES) | activity change, negative = cytotoxicity |
| --- | --- |
| CCCCCCCCCCO[C@@H]1O[C@H](CO)[C@@H](O)[C@H](O)[C@H]1O | 0.341% (inactive) |
| CCC(C)(C)CC | -24.6% [at 78.8 µM] (inactive) |
| CCN(CC)c1ccc2c(-c3ccccc3C(=O)O)c3ccc(=[N+](CC)CC)cc-3oc2c1 | -28.2% (inactive) |
| CN1CCC(N(Cc2cccs2)c2ccccc2)CC1 | -14% (inactive) |
| NC(=O)C(c1ccccc1)(c1ccccc1)[C@@H]1CCN(CCc2ccc3c(c2)CCO3)C1 | 7.21% (inactive) |
| OC(CN1CCC(Cc2ccc(F)cc2)CC1)c1ccc(Cl)cc1 (stereo not given) | -18.3% (inactive) |
| CCC(CC)Nc1ccc(C)c(C)c1 | -1.36% (inactive) |
| C=CCOc1ccccc1OCC(O)CNC(C)C (stereo not given) | 6.18% (inactive) |
| OCCN1CCN(CCCN2c3ccccc3C=Cc3ccccc32)CC1 | 13.4% (inactive) |
| O=C(NCCO[N+](=O)[O-])c1cccnc1 | 2.83% (inactive) |
| OC(C#CCN1CCCC1)(c1ccccc1)c1ccccc1 | 16.5% (inactive) |
| C[C@@H]1C[C@H]2O[C@@]3(O[C@@H]2C(C)(C)O)[C@H](O)[C@@]2(C)[C@@H]4CC[C@H]5C(C)(C)[C@@H](O[C@@H]6OC[C@@H](O)[C@H](O)[C@H]6O)CC[C@@]56C[C@@]46CC[C@]2(C)[C@@H]13 | 13.9% (inactive) |
| O=C(O)CC(=O)C(=O)O | -1.49% [at 78.8 µM] (inactive) |
| COc1ccc(S(=O)(=O)N2C(=O)[C@@](c3ccccc3OC)(N3C[C@H](O)C[C@H]3C(=O)N(C)C)c3cc(Cl)ccc32)c(OC)c1 | 6.59% (inactive) |
| CC(C)(C)OCC1CO1 (stereo not given) | 5.79% [at 78.8 µM] (inactive) |
| C=C1C(=C/C=C2\CCC[C@]3(C)[C@@H]([C@H](C)/C=C/[C@@H](O)C4CC4)CC[C@@H]23)C[C@@H](O)C[C@@H]1O | 0.376% (inactive) |
| Clc1ccc2c(c1)CCc1cccnc1C2=C1CCNCC1 | -4.34% (inactive) |
| Nc1cc(C(=O)O)c(O)c(S(=O)(=O)O)c1 | 5.67% (inactive) |
| CC(=O)c1ccc2c(c1)N(CCCN(C)C)c1ccccc1S2 | -13.5% (inactive) |
| NC(N)=NCCC[C@H](N)C(=O)O | -7.79% [at 6.95 µM] (inactive) |

| Structure (SMILES) | activity change, negative = cytotoxicity |
| --- | --- |
| Nc1ccccc1S(=O)(=O)c1ccccc1 | -12.6% (inactive) |
| COCCCN1CCC(NC(=O)c2cc(Cl)c(N)c3c2OCC3)CC1 | 0.422% (inactive) |
| CCC(Cl)CCC(Cl)C(Cl)CC(Cl)C(Cl)C(Cl)CCl (stereo not given) | -29.3% (inactive) |
| Nc1ncn([C@H]2C[C@H](O)[C@@H](CO)O2)c(=O)n1 | -5.26% (inactive) |
| O=C(O)c1ccco1 | -0.35% (inactive) |
| COc1cc(C(=O)OCCCN2CCCN(CCCOC(=O)c3cc(OC)c(OC)c(OC)c3)CC2)cc(OC)c1OC | 1.51% (inactive) |
| CC1OC(=O)C(C)OC1=O (stereo not given) | 2.68% (inactive) |
| C#Cc1cccc(Nc2ncnc3cc(OCCOC)c(OCCOC)cc23)c1 | -1.07% (inactive) |
| CCN(CC)CCNc1ccc(CNC=O)c2sc3ccc(OC)cc3c(=O)c12 | -25.1% (inactive) |
| COc1cc2nc(Cl)nc(N)c2cc1OC | 13% (inactive) |
| Cn1c(=O)cc(Oc2ccc(F)cc2F)c2cnc(NCC(C)(C)O)nc21 | 12.9% (inactive) |
| O=C(O)C(S)C(S)C(=O)O (stereo not given) | -1.51% (inactive) |
| CC(C)(C)Cl | 3.98% [at 78.8 µM] (inactive) |
| CC(C)Cc1ccc(C(C)C(=O)OCc2ccccn2)cc1 (stereo not given) | -10.4% (inactive) |
| CC(C)(CO)[N+](=O)[O-] | -0.6% (inactive) |
| C=C(C)C(=O)OCCOCC | -23% [at 78.8 µM] (inactive) |
| CCO[Si](CCCCl)(OCC)OCC | -2.48% (inactive) |
| C=CC(=O)OCCOc1ccccc1 | -18.8% (inactive) |
| Cc1oc2c(NC(=O)c3c(Cl)cccc3Cl)cccc2c1C(C)(C)O | -20.8% (inactive) |
| O[C@@H](COc1cccc2ncccc12)CN1CCN(C2c3ccccc3[C@@H]3[C@H](c4ccccc42)C3(F)F)CC1 (stereo not given in full) | 9.7% (inactive) |
